# High-throughput results (PubChem)
# The list is not random: actives were taken first. Their share in the collection is about 21%.
# DRD3 antagonist: qHTS of D3 Dopamine Receptor Antagonist: qHTS | max response, negative = inhibition, % | actives 2.5% (n = 360,000) | AID 652054, 2013 | D(3) dopamine receptor (Homo sapiens), P35462 | D3R cells, DiscoveRx beta-arrestin luminescence, antagonist mode; active compounds read low; in the data active = max response below about -50%; inconclusive = no clear call, values can overlap the other calls; also: % is scaled to controls: 0 for no effect and ±100 for the full control effect
# Target sequence (P35462 whole entry, looked up): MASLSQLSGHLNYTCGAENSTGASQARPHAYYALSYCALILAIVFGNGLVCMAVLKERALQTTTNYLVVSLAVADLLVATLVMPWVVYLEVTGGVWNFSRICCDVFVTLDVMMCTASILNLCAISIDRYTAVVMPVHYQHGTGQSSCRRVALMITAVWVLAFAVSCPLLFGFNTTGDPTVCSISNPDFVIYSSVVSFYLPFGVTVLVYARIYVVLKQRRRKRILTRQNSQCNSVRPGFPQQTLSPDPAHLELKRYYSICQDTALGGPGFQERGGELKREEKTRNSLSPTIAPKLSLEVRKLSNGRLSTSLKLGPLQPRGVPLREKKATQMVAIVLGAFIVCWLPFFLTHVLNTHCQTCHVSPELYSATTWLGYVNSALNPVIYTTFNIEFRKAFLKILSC
#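 Cells plated overnight at 1500 cells/well, then exposed to library compounds with dopamine controls for 90 minutes at 37 degrees C. DiscoveRx reagent added for 30–60 minutes at room temperature; luminescence read, quantitative HTS format.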
# D3 ag: qHTS of D3 Dopamine Receptor Agonist: qHTS; D3R DiscoveRx beta-arrestin cells, luminescence, 90 min; max activation, %; actives 0.58% (n = 410,000); AID 652048, 2013; in the data active = max activation above about 30%; also: 0% is about no effect
#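 Agonist mode: compounds and dopamine controls were applied to plated cells for 90 min at 37 degrees C after an overnight attachment at 1500 cells/well. Luminescent read-out followed 30 - 60 minutes at room temperature with DiscoveRx detection reagent.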
# IL1B secr inh: qHTS for Inhibitors of Inflammasome Signaling: IL-1-beta AlphaLISA Primary Screen. THP-1 LPS/ATP IL-1B secretion, AlphaLISA, 16 h; active compounds read low. activity change, % at 57.5 µM. actives 4.7% (n = 360,000). AID 743279, 2014; in the data active = activity change below about -50%; inconclusive = mostly about -30% to -49%; also: % is scaled to controls: 0 for no effect and ±100 for the full control effect
#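 THP-1 cells pretreated 1 hr with compounds (up to 57.5 uM final), then stimulated with LPS (250 ng/mL final) plus ATP (1.25 mM final); secreted IL-1B measured by AlphaLISA after 16 hr, decreased signal indicating inhibition.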
# DT40 TDP1 no CPT: qHTS for Inhibitors of human tyrosyl-DNA phosphodiesterase 1 (TDP1): qHTS in cells in absence of CPT. Potency, µM (highest dose often 46.2 µM), without a hit: at the top dose activity change, negative = growth inhibition, hits mostly inhibitors. AID 686978, 2013. DT40 Tdp1-/- hTDP1 cells, no CPT, ATP luminescence, 48 h. actives 15% (n = 420,000); also: potency is read from the fitted curve at half-maximal effect; % is scaled to controls: 0 for no effect and ±100 for the full control effect; nearly all actives have a fitted effect of over 55% in size
#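 Stably hTDP1-transfected Tdp1-null chicken DT40 cells were treated with library compounds minus camptothecin and grown for at least 48 hr at 37 °C, after which cellular ATP was quantified by luminescence.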
# TDP1 cell CPT: qHTS for Inhibitors of human tyrosyl-DNA phosphodiesterase 1 (TDP1): qHTS in cells in presence of CPT; chicken DT40 Tdp1-/-;hTDP1 cells + 20 nM CPT, ATP luminescence, 48 h; Potency, µM (highest dose often 46.2 µM), for the others: at the highest dose activity change, negative = growth inhibition, actives largely listed as inhibitors; actives 12% (n = 420,000); AID 686979, 2013; also: potency is read from the fitted curve at half-maximal effect; % is scaled to controls: 0 for no effect and ±100 for the full control effect; nearly all actives have a fitted effect of over 55% in size
#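 Chicken DT40 Tdp1-/- cells complemented with human TDP1, 400 cells/well, exposed to compounds plus 20 nM camptothecin for at least 48 h at 37 C; viability read as ATP content by CellTiter-Glo luminescence.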
# ClpP mod: qHTS Assay for Activators of ClpP; ATP-dependent Clp protease proteolytic subunit (Bacillus subtilis (strain 168)), P80244; Potency, µM (doses to about 57.5 µM), without a hit: top-dose activity change, negative = active; purified B. subtilis ClpP, FRET peptide cleavage, 20 min; AID 651965, 2013; actives 1.9% (n = 340,000); active = well fitted falling curve with a large enough effect; inconclusive = small, poorly fitted or top-dose-only effect; inactive = no such curve, though single readings can be large or run the other way; also: potency is read from the fitted curve at half-maximal effect; the source files actives as falling curves though it sought activators and does not explain the sign; nearly all actives have a fitted effect of over 65% in size
# Target sequence (P80244 whole entry, looked up): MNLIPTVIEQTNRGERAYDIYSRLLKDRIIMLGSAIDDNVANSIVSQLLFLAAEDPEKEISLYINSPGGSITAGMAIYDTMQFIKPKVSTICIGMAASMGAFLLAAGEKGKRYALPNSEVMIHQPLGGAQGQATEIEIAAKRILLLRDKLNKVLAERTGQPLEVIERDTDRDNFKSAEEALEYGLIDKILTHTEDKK
#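 FRET quenching reversal measured ClpP activation: 10 microg/mL B. subtilis ClpP at pH 8 with the FRET-FV decapeptide, read at 430 nm after 320 nm excitation. The 20-min minus 0-min signal was scaled between DMSO/no-enzyme wells and ADEP (5.8 microM final).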
# Numbers without * were called inactive; ? = inconclusive; / = no result given. Unless noted, calls follow the shape of the dose curve; as a rule, active = well fitted inhibition curve with a large enough effect; inconclusive = small, poorly fitted or top-dose-only effect; inactive = flat fitted curve, though single readings scatter.
SMILES,DRD3 antagonist,D3 ag,IL1B secr inh,DT40 TDP1 no CPT,TDP1 cell CPT,ClpP mod
O=C(NCCc1ccccc1)C1CCCN(c2ncnc3c2nc2n3CCCCC2)C1 (stereo not drawn),7,-1,25,?,?,1%
O=C(NCCCO)c1cc2c([nH]c3ccccc32)c(-c2ccccc2)n1,22,1,-88*,13µM*,15µM*,/
O=C(c1cnc2ccc(Cl)cc2c1Cl)N1CCOCC1,-2,-1,6,-19%,-11%,0%
COc1ccc(Cl)cc1N(CC(=O)N/N=C/c1ccc(OC(C)C)cc1)S(=O)(=O)c1ccc(C)c([N+](=O)[O-])c1,-5,-7,-15,-19%,-16%,1%
O=C(Cc1n[nH]c(=O)c2ccccc12)OCC(=O)c1ccc(F)c(F)c1,5,0,20,?,-2%,?
OCCN1CCN(CC(O)COc2ccc(-c3ccccc3)cc2)CC1 (stereo not drawn),-62*,2,-5,?,?,-2%
COc1ccccc1NS(=O)(=O)c1cc(NC(=O)c2cccs2)ccc1N1CCOCC1,21,-3,21,2.6µM*,7.3µM*,/
CN(C)c1ncc2nc(-c3ccc(Cl)cc3)c(=O)n(CCC#N)c2n1,/,/,/,-2%,2%,/
O=C1C(=O)N(C2CCS(=O)(=O)C2)C(c2cccc(O)c2)/C1=C(/O)c1ccc(Cl)cc1 (stereo not drawn),-2,2,4,26%,-2%,0%
COc1ccc(C(=O)N2CCN(CCNC(=O)C(=O)Nc3ccc(Br)cc3)CC2)cc1,7,-21,-7,?,?,-1%
COc1ccc(O)c(C(=O)c2cnn(C(=O)c3cccc(N(C)C)c3)c2)c1,-1,-6,-24,18µM*,18µM*,22µM*
COc1ccccc1N(C)S(=O)(=O)c1ccc(C(=O)Nc2ccc3nc(C)sc3c2)cc1,48,7,7,?,16µM*,-4%
CCN(c1ccccc1)S(=O)(=O)c1cc(C(=O)NCC(c2ccc(OC)cc2)N(C)C)ccc1C (stereo not drawn),-90*,-20,-74*,16µM*,?,2%
COC(=O)N(C)C[C@H]1OCc2cnnn2CCCC(=O)N([C@@H](C)CO)C[C@H]1C,22,4,-6,-6%,12%,-1%
COc1ccc(C(=O)Nc2cc(OC)cc3cccnc23)cc1,1,-1,-1,?,?,-24%
NNc1nc2sc3c(c2c(=O)n1-c1ccccc1)CCCC3,-9,-7,27,?,18µM*,/
O=C(CN1CCN(C(=O)c2ccco2)CC1)Nc1cccc(S(=O)(=O)N2CCCC2)c1,0,9,21,0%,-9%,-1%
O=C(CCN1CCN(C(=O)c2ccccc2)CC1)c1ccc(Br)cc1,-21,-25,-23,8.2µM*,7.3µM*,/
COc1ccc(C2c3[nH]c4ccccc4c3C[C@H]3C(=O)N(C4CCN(Cc5ccccc5)CC4)CC(=O)N23)c(OC)c1 (stereo partly drawn),-30,-18,9,15µM*,?,-2%
Fc1ccc(C2=CC(c3ccc(F)cc3)n3c(nc4ccccc43)N2)cc1 (stereo not drawn),/,-12,/,5.2µM*,15µM*,2%
CC#CCN(Cc1ccco1)C(=O)C1CCC(=O)N(CCc2cccc(F)c2)C1 (stereo not drawn),18,7,-2,15µM*,21µM*,1%
O=Cc1c[nH]c2ccc(C(=O)c3ccccc3)cc12,-14,-8,?,?,?,2%
CCO/C=N/c1c(C#N)c2c(c(=S)n1C)COC(C)(C)C2,-16,-8,17,-19%,-9%,3.5µM*
Cc1nn(CC(=O)NCCCN2CCN(C)CC2)c(=O)c2cc(-c3ccccc3)nn12,-2,-3,-11,16%,5%,-1%
CCOc1ccc(CCNC(=O)Cn2nnc(-c3ccc(C(F)(F)F)cc3)n2)cc1OCC,/,9,/,?,-19%,0%
SMILES,DRD3 antagonist,D3 ag,IL1B secr inh,DT40 TDP1 no CPT,TDP1 cell CPT,ClpP mod
COc1ccccc1N1CCN(C2CCCN(C(=O)c3ccccn3)C2)CC1 (stereo not drawn),-6,-10,10,1%,-8%,-3%
CSCc1cc(N(C)c2ccccc2)nc(-c2ccccn2)n1,-75*,-11,18,4.6µM*,2.9µM*,0%
O=C(C1CC1)N1CCN(c2ccc([N+](=O)[O-])cc2-n2cccc2)CC1,?,-10,-6,13µM*,12µM*,/
CC(=O)Nc1ccc(S(=O)(=O)N(C)c2ccc(OCC(=O)Nc3ccccc3C(C)=O)cc2)cc1,31,4,-29,21µM*,18µM*,-5%
CCOC(=O)[C@]12CCCC=C1N(Cc1ccc(Cl)cc1Cl)C(=O)[C@H](CC(=O)NCCc1ccccc1OC)C2,-20,-1,0,23µM*,?,1%
Cc1ccc(CN2CCN(C(=O)c3ccco3)CC2)cc1,0,31*,7,-26%,-10%,1%
Cc1ccc(Cl)cc1N1CCN(C(=O)CCn2c(=O)c3cccn3c3cccnc32)CC1,/,2,/,6.5µM*,9.2µM*,?
CN(C(=O)c1ccc(NC(=O)Cc2ccc(NC(=O)C3CCN(C(=O)CCc4ccccc4)CC3)cc2)cc1)C1CCCC1,-3,-4,19,21µM*,23µM*,1%
COc1ccc(CCNC(=O)c2cc(COc3c(F)cccc3F)on2)c(OC)c1,-7,9,-13,?,?,?
CN1OC[C@@H]2CN[C@H](c3cccc(-c4cc(Cl)cc(Cl)c4)c3)C[C@@H]21,?,-38,?,?,?,-1%
CC(C)OCCCNC(=O)CN1CCN(Cc2ccccc2Cl)C1=O,-15,-9,9,18µM*,?,0%
Cc1cccc(NC(=O)c2c(O)c3ccccc3[nH]c2=O)c1,-9,-2,19,-10%,-25%,-9%
O=C(NCc1ccccc1)C(=O)NCC(c1ccco1)N1CCOCC1 (stereo not drawn),24,12,22,-13%,-5%,0%
Cc1ccc2c(n1)sc1c(N)ncnc12,11,8,-16,?,5%,32µM*
CN(c1ccc(C(=O)N2CCCCC2)cc1)S(=O)(=O)c1ccccc1,16,-1,-13,8.2µM*,13µM*,-4%
COc1ccc(C=C2SC(=S)N(CCCN3CCOCC3)C2=O)c(OC)c1,-27,-4,-11,16µM*,?,1%
Cc1ccc(Cl)cc1-n1ncc2c(NCCCc3ccccc3)ncnc21,/,2,/,?,7.3µM*,?
CN1N=C(N)c2cn(C3OC(COP(=O)(O)O)C(O)C3O)c3ncnc1c23 (stereo not drawn),-4,2,181,-27%,?,-3%
COn1c(-c2ccccc2)nc2c1CCc1c-2no[n+]1[O-],3,-12,-63*,?,?,3%
